Source: PubChem BioAssay (NMMLSC)
An excerpt weighted towards active compounds, which were near 1.1% of everything screened.
26S disassembly – blocks ATP-dependent breakdown of the yeast 26S proteasome; 24,000 tested, 0.2% active; anti-FLAG beads, GFP-proteasome disassembly, flow cytometry; inhibition of disassembly, % (no concentration beside the values);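 active means inhibition of disassembly above about 33%, limit read from the data; inconclusive means likely self-fluorescent, control bead median signal at least 40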;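 further: plate controls were ATP control with full disassembly for no effect and ATP-gamma-S intact proteasomes for full effect; higher percent means more bead fluorescence retained so stronger block of disassembly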
VLA-4 agonist – allosterically activates the human VLA-4 integrin | Jurkat cells, LDV-FITC binding, flow cytometry | activation, % at 10 µM (by protocol) | 24,000 tested, under 10 active | AID 528;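 active means fluorescent ligand binding to cells raised by more than 40% of the manganese-induced maximum; inconclusive means compound's own fluorescence above 85% of the ligand control signal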;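 further: 0% = ligand binding without compound and 100% = manganese-stimulated maximal binding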
Jurkat autofluor – counter-screen for VLA-4 integrin: compound autofluorescence in Jurkat cells | flow cytometry; stronger effect = higher value; 1 = vehicle-only cell background | fluorescence ratio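 (tested at 10 µM compound in the well)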 | 24,000 tested, 0.61% active;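 active means fluorescence ratio above 2.44, which is 1 plus 3 SD of all ratios; inconclusive means signal too bright to measure linearly, ratio around 10 or more; inactive means fluorescence ratio below 2.44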;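 further: green fluorescence of cells measured with 488 nm excitation and 530 nm emission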
VLA-4 antagonist – inhibitors of LDV-FITC ligand binding to Mn2+-activated human VLA-4 integrin; P13612; Jurkat cells, LDV-FITC binding with Mn2+, flow cytometry; 100% = Mn2+-driven binding gain fully reversed; inhibition, % at 10 µM (by protocol); 24,000 tested, 0.2% active; AID 529;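 active means inhibition above 50%; inconclusive means compound itself fluorescent, judged against control cell fluorescence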;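 further: 0% = Mn2+ stimulated cells lacking compound and 100% = ligand binding without Mn2+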
Active calls of the source: *; ? = inconclusive; · = not tested or not shown.

SMILES	26S disassembly	VLA-4 agonist	Jurkat autofluor	VLA-4 antagonist
O=C(OC1CCCCC1)c1ccc2c(c1)C1C=CCC1C(C(=O)O)N2 (centres undefined)	0	?	3.8*	?
CC1CCCN(C(=O)Cn2c(-c3nonc3N)nc3ccccc32)C1 (centres undefined)	-3	?	3*	?
CCOc1cc2[nH]c(=O)n(CCCCCC(=O)NCc3ccco3)c(=O)c2cc1OCC	·	-13	1	52*
O=C(Nc1ccccc1)C1=C(O)CC(c2ccco2)CC1=Nc1ccccc1 (centres undefined)	47*	-7	1.4	9
COc1ccc(OC)c(/C=c2\sc3nc(-c4cccs4)nn3c2=O)c1	4	?	4.1*	?
CC1=C(C)C(=O)NC(Nc2nc(C)c3cc(C)cc(C)c3n2)N1 (centres undefined)	1	-4	1.1	-12
CCOC(=O)COc1ccc(S(=O)(=O)N2CCc3ccccc3C2)cc1	-1	-11	1.1	6
COc1cc(C(=O)NCc2nnc(SCC(=O)N3CCc4ccccc43)o2)cc(OC)c1OC	2	0	1.1	4
COc1cccc(OCC(=O)Nc2c(C(=O)Nc3ccc(OC)cc3OC)oc3ccccc23)c1	1	1	1.1	-10
CCOC(=O)Cn1c(=O)oc2cc(S(=O)(=O)Nc3ccc(N(CC)CC)cc3C)ccc21	3	?	4.1*	?
Cc1cccn2c(=O)c3cc(C(=O)NC(C)c4ccccc4)c(=N)n(CCCn4ccnc4)c3nc12 (centres undefined)	-2	-7	1.2	20
CCOCCCNS(=O)(=O)c1ccc2c(c1)oc(=O)n2CC(=O)OCC	2	?	2.5*	?
COc1ccc(C)cc1NC(=O)C1CCCN(S(=O)(=O)c2cccc3nonc23)C1 (centres undefined)	0	-6	1.2	7
O=C(O)c1c(Cl)c(Cl)c(Cl)c(Cl)c1C(=O)N1CCOCC1	-6	10	1	-28
Cc1cccc2sc(NC(=O)C3CCCN(S(=O)(=O)c4cccc5nonc45)C3)nc12 (centres undefined)	27	?	2.6*	?
CCOC(=O)CSc1nc2ccccc2n2cnnc12	1	?	7.3*	?
CCOC(=O)c1ccccc1NC(=O)Cn1c(-c2nonc2N)nc2ccccc21	7	?	1.3	?
CCOC(=O)Cn1c(=O)oc2cc(S(=O)(=O)Nc3cc(Cl)ccc3OC)ccc21	3	?	4.3*	?
CC(=O)c1c(C)[nH]c(C(=O)N2CCc3ccccc3C2)c1C	-2	1	1	60*
CCOC(=O)CSc1nc2ccccc2n1C(=O)OCC	-48	?	2.8*	?
Cc1nnc(NC(=O)c2ccc(S(=O)(=O)N3CCCCCC3)cc2)o1	-1	-2	1	13
Cc1n[nH]c(C)c1S(=O)(=O)N1CCCC(C(=O)NC2CCCc3ccccc32)C1 (centres undefined)	1	?	2.5*	?
COc1cc2[nH]c(=O)n(CCCCCC(=O)NCCc3c[nH]c4ccccc34)c(=O)c2cc1OC	·	-3	0.99	18
COc1ccc2c(c1)C(=O)N(c1ccccc1OC)C(=O)C2	1	?	6.3*	?
COCc1nnc(NC(=O)c2ccc(S(=O)(=O)N3CCCCCC3)cc2)o1	-4	?	2.5*	?
SMILES	26S disassembly	VLA-4 agonist	Jurkat autofluor	VLA-4 antagonist
CCOC(=O)Cn1c(=O)oc2cc(S(=O)(=O)Nc3cc(OCC)ccc3OCC)ccc21	1	?	1.4	?
CCOC(=O)N1CCC(N2C(=O)c3ccc(C(=O)NC4CCCCCC4)cc3C2=O)CC1	-4	-4	1	26
N#Cc1c(-c2ccco2)cc(C2CC2)nc1SCC(=O)c1ccccc1	1	?	2.5*	?
COc1ccc(CCn2c(N)c(C#N)c3nc4ccccc4nc32)cc1OC	11	?	1.9	?
C=CCn1c2ccccc2c2nnc(SCC(=O)NC(C(=O)OC)C(C)C)nc21 (centres undefined)	-2	-3	0.99	-13
N#Cc1c(N)n(CCNC(=O)c2cccs2)c2nc3ccccc3nc12	15	?	5.3*	?
CCOc1cc(C2C(C(=O)OC)=C(C)N=C3SCCC(=O)N32)ccc1OC(C)=O (centres undefined)	1	?	2.7*	?
COc1ccccc1N1C(=O)CC(Sc2nc(C)cc(C)n2)C1=O (centres undefined)	1	0	0.97	-20
Cc1ccc2nc(NC(=O)C3CCCN(S(=O)(=O)c4cccc5nonc45)C3)sc2c1 (centres undefined)	22	?	3.1*	?
